{
  "source": "PubChem BioAssay (NCI)",
  "note": "Several values for one entry are separate records, joined by “and”; a condition that tells them apart may be missing. Equal entries are not always repeated. The panel holds about 83,000 compounds, 20% with a hit somewhere; the sample as a whole holds those more often.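 Treatment: one concentration, 48 hours, 96-well format. Scoring: percent growth, with anything below 10 considered active.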 A number with no mark means an inactive call. Activity calls are given as the source filed them.",
  "data": [
    {"tested_on": "MDA-MB-468 breast", "assay": "NCI-60 one-dose screen, 48 h (100 = growth as untreated, 0 = no growth, -100 = all killed)", "settings": "10 µM unless noted", "values": [
      {"smiles": "COc1cc(C2C3=C(COC3=O)Nc3cc4c(cc32)CCC4)cc2c1OCO2", "note": "(centres undefined)", "growth": "-8.49% (active)"},
      {"smiles": "CCOC(=O)c1c(C)nc2ccccc2c1/C=C/c1cccs1", "growth": "-2.39% (active)"},
      {"smiles": "CN(C)c1ccc(C(=C2C=CC(=[N+](C)C)C=C2)c2ccccc2Cl)cc1", "growth": "-57.8% (active) and -84.2% (active)"},
      {"smiles": "Clc1ccc2c(c1)nnn1c3ncccc3c(Br)c21", "growth": "76.1%"},
      {"smiles": "CO[C@]12C=C/C(=C(/C(=O)OCc3cccnc3)C(=O)CCCCCCCC[C@@]3(OC)C=C/C(=C(/C(=O)OCc4cccnc4)C(=O)CCCCCCCC1)O3)O2", "growth": "-4.86% (active)"},
      {"smiles": "NNC(=S)N/N=C/c1ccccn1", "growth": "8.55% (active)"},
      {"smiles": "C=CCn1c(SCC(=O)Nc2ccc(C(=O)/C=C/c3ccc(OC)cc3)cc2)nnc1-c1ccccc1", "growth": "93.9%"},
      {"smiles": "Nc1ncc(-c2ccc3ncnc(Nc4cccc(Cl)c4F)c3c2)cn1", "growth": "-5.52% (active)"},
      {"smiles": "c1ccc(-c2nn[nH]n2)c(-c2ccc(CN3CCN(c4nsc5ccccc45)CC3)cc2)c1", "growth": "75.8%"},
      {"smiles": "CC(=O)Nc1ccc(S(=O)(=O)c2ccnc3cc(Cl)ccc23)cc1", "growth": "9.85% (active)"},
      {"smiles": "O=C1C=C[C@H](O)[C@@]2(CO)O[C@@H]12", "growth": "54.5%"},
      {"smiles": "C=C1C(=O)O[C@H]2[C@H]1CC/C(COC(=O)/C=C/C(=O)OC/C1=C/CC[C@@]3(C)O[C@H]3[C@H]3OC(=O)C(=C)[C@@H]3CC1)=C\\CC[C@@]1(C)O[C@@H]21", "growth": "-5.97% (active)"},
      {"smiles": "CCCC(C(=O)OCC)C(C)OC(=O)OCC", "note": "(centres undefined)", "growth": "101%"},
      {"smiles": "O=C1C=CC(=O)N1c1cccc2c1CCCC2", "growth": "95.1%"}
    ]}
  ]
}
